Results reported in PubChem BioAssay (NCATS).
Where “and” joins values, the source holds several entries; their conditions need not be identical. Equal entries are not always repeated. Inconclusive results are not listed. Values without a mark were called inactive. Calls of active or inactive are those of the source. Calls come from the whole dose curve; as a rule, active = well fitted activation curve with a large enough effect; inconclusive = small, poorly fitted or top-dose-only effect; inactive = no such curve, though single readings can be large or run the other way.

These molecules were tested against Cellular tumor antigen p53 (Homo sapiens) (UniProt P04637) (assay: Primary qHTS for small molecule compounds that upregulate eGFP-tagged delta133p53alpha (in N-terminal) cells. (AID 2060322; note: nearly all actives have a fitted effect of over 75% in size;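 for activation: series mostly up to about 56 µM; 0% = DMSO vehicle and 100% = reference activator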)). Details: NCI-H358 eGFP-delta133p53alpha fluorescence, 24 h; activation: stronger effect = higher value.
Method in brief: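 NCI-H358 cells pre-induced 24 h with 10 ng/ml doxycycline for eGFP-delta133p53alpha, plated dox-free and exposed 24 h at 37C to titrated compounds. Fixed, Hoechst-stained; gated GFP peak intensity by laser scanning cytometry, normalized to DMSO (0%) and 57.5 uM 5-azacytidine (100%).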
Potency is the fitted concentration of half-maximal effect.

Chain of Cellular tumor antigen p53 (Homo sapiens) (P04637 whole entry, looked up): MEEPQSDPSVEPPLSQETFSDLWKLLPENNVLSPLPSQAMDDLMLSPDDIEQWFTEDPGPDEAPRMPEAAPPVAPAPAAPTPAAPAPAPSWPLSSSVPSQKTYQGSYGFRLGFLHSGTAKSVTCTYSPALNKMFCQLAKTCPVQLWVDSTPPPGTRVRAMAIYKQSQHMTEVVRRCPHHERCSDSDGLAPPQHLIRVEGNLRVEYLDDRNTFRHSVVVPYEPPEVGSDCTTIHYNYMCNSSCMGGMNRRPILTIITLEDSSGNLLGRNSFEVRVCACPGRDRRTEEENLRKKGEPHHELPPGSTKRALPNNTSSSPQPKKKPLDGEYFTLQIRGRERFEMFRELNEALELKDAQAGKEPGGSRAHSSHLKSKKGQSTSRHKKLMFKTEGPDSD

SMILES | activation | Potency
Nc1ccc2cc3ccc(N)cc3nc2c1 | -35.1% | –
CCCCCCCCOc1ccccc1C(=O)Nc1ccc(C(=O)OCC[N+](C)(CC)CC)cc1 | -5.01% | –
CCC(=O)Oc1ccc2c(c1)CC[C@@H]1[C@@H]2CC[C@@]2(C)[C@H]1C[C@@H](OC(=O)CC)[C@@H]2OC(=O)CC | -8.47% | –
COc1ccc(-n2nc(CCC(=O)N(C)O)cc2-c2ccc(Cl)cc2)cc1 | -8.47% | –
O=C(O)C1(C(=O)O)CCC1.[NH2-].[NH2-].[Pt+2] | 0.565% | –
Cc1ccnc2c1NC(=O)c1cccnc1N2C1CC1 | -6.69% and 7.43% | –
O=C(OCC(O)CO)c1ccccc1Nc1ccnc2c(C(F)(F)F)cccc12 (stereo not given) | -13.4% | –
Cc1cc(O)c(C)c(C)c1O | 17.5% | –
CCc1c(C)nc2c(-c3cnn(-c4cc(CO)ccn4)c3)c[nH]n2c1=O | 5.67% | –
CCOCCn1c(C2CCN(CCc3ccc(C(C)(C)C(=O)O)cc3)CC2)nc2ccccc21 | -6.69% | –
CC[C@]1(O)C[C@@H]2CN(CCc3c([nH]c4ccccc34)[C@@](C(=O)OC)(c3cc4c(cc3OC)N(C=O)[C@@H]3C45CCN4CC=C[C@](CC)([C@H]45)[C@@H](OC(C)=O)[C@]3(O)C(=O)OC)C2)C1 (stereo not given in full) | -1.44% | –
NC(=O)NN=Cc1ccc([N+](=O)[O-])o1 | 13.5% | –
O=C(O)Cc1ccc(-c2ccccc2)cc1 | -6.21% | –
Cc1c(Cl)cccc1Nc1ccccc1C(=O)O | 8.47% | –
CCc1cc(Cl)c(OC)c(C(=O)NC[C@@H]2CCCN2CC)c1O | 13.4% | –
NC(=Nc1ccccc1)Nc1ccccc1 | 7.53% | –
CCN(CC)CCOC(=O)C(c1ccccc1)c1ccccc1 | -8.47% | –
C[C@@H]1O[C@@H](OC[C@H]2O[C@@H](Oc3c(-c4ccc(O)c(O)c4)oc4cc(O)cc(O)c4c3=O)[C@H](O)[C@@H](O)[C@@H]2O)[C@H](O)[C@H](O)[C@H]1O | -29.9% | –
N#Cc1cc(NC(=O)C(=O)O)c(Cl)c(NC(=O)C(=O)O)c1 | 0.565% | –
O=C(O)c1ccccc1C(=O)Nc1ccc(S(=O)(=O)Nc2nccs2)cc1 | 8.47% | –

SMILES | activation | Potency
Oc1c(I)cc(Cl)c2cccnc12 | -2.51% | –
O=C(O)CCCC[P+](c1ccccc1)(c1ccccc1)c1ccccc1 | 20.9% | –
CNC(=O)c1cnn(-c2nc(N)c3ncn([C@@H]4O[C@H](CO)[C@@H](O)[C@H]4O)c3n2)c1 | -18.4% | –
CC1(C)O[C@H]2C[C@@H]3[C@H]4CCC5=CC(=O)C=C[C@]5(C)[C@@]4(F)[C@@H](O)C[C@]3(C)[C@]2(C(=O)CO)O1 | 8.11% | –
Cc1c(N(C)CS(=O)(=O)O)c(=O)n(-c2ccccc2)n1C | -7.34% | –
Fc1ccc(C(c2ccc(F)cc2)N2CCNCC2)cc1 | -8.47% | –
COc1ccccc1OCC(O)COC(N)=O (stereo not given) | -36.8% and 17.3% | –
CCc1cc2cc(OC)c(OC)cc2c(Cc2ccccc2)n1 | -22.6% | –
CC=C1NC(=O)[C@H]2CSSCCC=C[C@H](CC(=O)N[C@H](C(C)C)C(=O)N2)OC(=O)[C@H](C(C)C)NC1=O | 27.9% | –
CCCCCC(=O)O[C@]1(C(C)=O)CC[C@H]2[C@@H]3CCC4=CC(=O)CC[C@]4(C)[C@H]3CC[C@@]21C | 23.2% | –
Cc1onc(-c2ccccc2)c1C(=O)Cl | 6.21% | –
CNC(=O)c1c(I)c(NC(C)=O)c(I)c(C(=O)O)c1I | -8.47% | –
O=S(=O)(N=Cc1c(O)ccc2ccccc12)c1cccs1 | 11.3% | –
COc1cc2c(cc1OC)[C@@H]1Cc3ccc(OC)c(OC)c3CN1CC2 | 19.3% | –
Nc1ccc(C(=O)Nc2ccccc2N)cc1 | -7.53% | –
NCc1ccccc1Sc1ccccc1CO | 15.3% | –
Cc1nc(NC(=O)N2CCC[C@@H]2C(N)=O)sc1-c1ccnc(C(C)(C)C(F)(F)F)c1 | -9.38% | –
CC(C)(C)C(=O)NCCCC(=O)O | -17.6% | –
OC[C@H]1O[C@@H](Oc2ccc(O)cc2)[C@H](O)[C@@H](O)[C@H]1O | -6.58% | –
CC[C@H](c1ccc(O)cc1)[C@@H](CC)c1ccc(O)cc1 | – | 12.3 µM (active)
